Hits are enriched below; roughly 7.4% of the tested compounds scored in any of these assays.
HEK293 tox: HEK 293 cell cytotoxicity | HEK 293 viability, ATP luminescence (CellTiter-Glo), 48-72 h | 94,000 compounds, 6.6% hits | Potency, µM (doses to about 115 µM), inactives show at the highest dose activity change, negative = cytotoxicity, usual class: inhibitors; further: nearly all actives have a fitted effect of over 60% in size
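Read-out: CellTiter-Glo ATP luminescence. Cells: HEK 293, 250 cells/well. Exposure: 48 or 72 hr, 37 degree Celsius.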
SNCA expr inh: SNCA gene expression inhibition. HEK-293 SNCA-luciferase knock-in, luminescence, 24 h. 140,000 compounds, 0.17% hits. Potency, µM (doses to about 57.2 µM), without a hit: at the top dose activity change, negative = inhibition, usual class: inhibitors. AID 1671194;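 further: plate controls were DMSO cells for no effect and cell-free wells for full effect; nearly all actives have a fitted effect of over 45% in size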
NIH3T3 tox: NIH 3T3 cell cytotoxicity | AID 1345082 | 94,000 compounds, 4.3% hits | Potency, µM (series often up to 96.7 µM), for inactives: at the top dose activity change, negative = cytotoxicity, hits mostly inhibitors | NIH 3T3 viability, CellTiter-Glo ATP luminescence, 48-72 h; further: nearly all actives have a fitted effect of over 55% in size
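First NIH 3T3 cells are plated at 400 cells/well; next compound is pinned in; then plates incubate 48 or 72 hr at 37 °C; finally CellTiter-Glo is added and luminescence read after 10 min.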
FLuc inh: inhibitors of firefly (Photinus pyralis) luciferase; P08659; purified P. pyralis luciferase, luminescence, biochemical; Potency, µM (highest dose often 115 µM), most hits filed as inhibitors; 76,000 compounds, 2.5% hits; AID 1347043; further: nearly all actives have a fitted effect of over 65% in size
Target sequence (P08659 whole entry, looked up): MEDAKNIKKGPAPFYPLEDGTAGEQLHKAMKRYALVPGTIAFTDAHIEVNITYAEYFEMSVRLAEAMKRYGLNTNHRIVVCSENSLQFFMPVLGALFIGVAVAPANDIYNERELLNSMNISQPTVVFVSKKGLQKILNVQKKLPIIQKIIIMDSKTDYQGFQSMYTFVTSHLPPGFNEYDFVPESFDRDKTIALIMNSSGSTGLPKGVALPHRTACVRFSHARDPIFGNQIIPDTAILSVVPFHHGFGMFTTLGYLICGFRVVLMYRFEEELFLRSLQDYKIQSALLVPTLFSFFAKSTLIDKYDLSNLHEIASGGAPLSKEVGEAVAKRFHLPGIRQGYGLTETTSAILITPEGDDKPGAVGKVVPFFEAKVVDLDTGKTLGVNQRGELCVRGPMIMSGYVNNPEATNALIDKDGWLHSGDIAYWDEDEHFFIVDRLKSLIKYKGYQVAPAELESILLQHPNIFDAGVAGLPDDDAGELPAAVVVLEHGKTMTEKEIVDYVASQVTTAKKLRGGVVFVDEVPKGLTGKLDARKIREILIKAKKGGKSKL
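Luminescence read by CCD imaging after purified firefly luciferase (10nM final) was added to substrate buffer holding 10uM D-luciferin and 10uM ATP, pH 7.5, pre-dosed with compound.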
SNCA viab count: counter-screen for SNCA expression inhibitors: cell viability; 150,000 compounds, 0.12% hits; HEK-293-SNCA-luc viability, GF-AFC fluorescence, 24 h; Potency, µM (titrated, usually from 57.1 µM), inactives show top-dose activity change, negative = cytotoxicity, most hits filed as cytotoxic;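 further: 0% = DMSO-treated cells and -100% = medium-only wells without cells; nearly all actives have a fitted effect of over 30% in size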
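HEK-293-SNCA-luc cells (1500/well) plated 24 h, then exposed 24 h to a dilution series; GF-AFC added 30 min at 37C, fluorescence 405/540 nm; normalised to medium-only and DMSO wells, Hill fit.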
hNpr1 antagonist: human Npr1 receptor antagonism; HEK293 hNpr1 GloSensor cGMP, ANP-stimulated luminescence; P16066; Potency, µM (top dose mostly 46.3 µM), without a hit: at the highest dose activity change, negative = inhibition, most hits filed as inhibitors; 76,000 compounds, 1.6% hits; calls by dose curve; further: nearly all actives have a fitted effect of over 60% in size
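Compound pre-incubated 30 min at room temperature on GloSensor-loaded HEK293 cells stably carrying hNpr1 and the pGS-40F cGMP biosensor. Stimulation uses hNppA at 0.1 nM final; luminescence is taken at baseline and 20 min post-agonist.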
Starred values were filed as active, the others as inactive; i = inactive; ? = inconclusive; nt = no result shown; ! = a repeat was not active; [ ] = another dose, or the depositor's remark. Unless noted, the call rests on the fitted dose curve; in most records, active means well fitted curve in the direction sought with a large enough effect; inconclusive means small, poorly fitted or top-dose-only effect, or another doubt; inactive means no such curve, though single readings can be large; an effect the other way counts as inactive or inconclusive. Unless noted, on the % scale 0 is the no-effect control and ±100 the full control effect; potency means the concentration at half of the fitted maximal effect.

SMILES	HEK293 tox	SNCA expr inh	NIH3T3 tox	FLuc inh	SNCA viab count	hNpr1 antagonist
CC1=NS(=O)(=O)N(Cc2ccccc2)C=C1C(=O)OCc1nc(-c2ccc(C)cc2)no1	?	?	?	i	4%	?
Cc1ccc(C(CC(=O)N2CCN(c3ccc([N+](=O)[O-])cc3)CC2)c2cn(C)c3ccccc23)cc1 (stereo not given)	?	1%	-23%	i	-13%	0%
C=CCO[C@@H]1CCN2C(=O)c3cc(-c4cc(Cl)ccc4OC)ccc3NC(=O)[C@H]12	63µM*	?	100µM*	i	?	-16%[70.6 µM]
O=C(NC1CC1)c1nc2cccnc2n(C2CCCC2)c1=O	1%[172 µM]	3%[87.6 µM]	-23%[138 µM]	nt	-7%[87.6 µM]	nt
NC1CC(c2nnc(COc3ccc4c(c3)CCNCC4)n2C2CC2)C1 (stereo not given)	18µM*!	-2%	?	i	-10%	1%
COC(=O)[C@@H]1Cc2c([nH]c3ccccc23)[C@H]2C[C@@H](NC[C@H]3CCCO3)C[C@@H](c3ccccc3F)N21	79µM*	2%	79µM*	i	-1%	5%
O=C(NC1CCCC1)N1CCC(C(=O)N2CCC(c3nc4ncccc4[nH]3)CC2)C1 (stereo not given)	-2%	-10%	-25%	nt	18%	nt
CN(C)c1cccc(C(=O)NC2CCCN(c3cc(-c4ccc(Cl)cc4)[nH]n3)C2)c1 (stereo not given)	?	2%	?	?	?	-19%
CCC1Oc2ccc(NC(=O)C3CCCC3)cc2CN(Cc2ccc(F)cc2)C1=O (stereo not given)	?	-9%	?	i	0%	-22%
OC(c1nc(Nc2ccc(Cl)cc2)n[nH]1)C1CC1 (stereo not given)	?	-3%[87.6 µM]	?	22µM*	14%[87.6 µM]	-23%[70.6 µM]
COc1cccc(CC(=O)N2CCC3(CC2)OC(=O)N(Cc2ncccn2)C3(C)c2ccccc2)c1 (stereo not given)	i	6%	?	i	-1%	0%
COc1cccc([S+](=O)([O-])NC2CCN(c3ccc4nnc(-c5ccccc5)n4n3)CC2)c1	25µM*	nt	14µM*	nt	nt	nt
CCN1c2cc(C(=O)NCc3cccc(Br)c3)ccc2C(=O)N2CCCCC21 (stereo not given)	32µM*	30%	?	i	4%[12.5 µM]	0%
COc1cccc(CN2CC[C@@]3(O)CCNC[C@H]3C2)c1OCCCn1ccnc1	i	-8%	-1%	i	-3%	-2%
O=C(NCCCN1CCCC1=O)c1csc(N2CCN(c3ccc(F)cc3)CC2)n1	?	-16%	-24%	i	-10%	-17%
COC(=O)[C@@H]1Cc2c([nH]c3ccccc23)[C@H]2C[C@H](NCCNC(C)=O)C[C@@H](c3ccc(C(F)(F)F)cc3)N21	20µM*	17%	28µM*	i	0%	0%
COCCN1CCN(C[C@@H]2C=C(C)[C@H](Cc3nnc(C)o3)C[C@H]2C(C)C)CC1	89µM*	-11%[87.6 µM]	?	i	-6%[87.6 µM]	-3%[70.6 µM]
COc1ccccc1C(=O)N1CC(Oc2ccc(F)cc2C)C1	71µM*	54%[87.6 µM]	?	i	-1%[87.6 µM]	15%[70.6 µM]
CCN1C[C@H]2COc3cc(OC)ccc3[C@H]2N(C(=O)c2ccc(C)cc2)CCC1=O	-19%	nt	?	nt	nt	nt
COc1cccc(C(=O)NC2CCN(c3ccnc4ccnn34)CC2)c1	35µM*	?	?	nt	8%	nt
CN(C)c1cccc(C(=O)NCC2CCN(c3cc(-c4ccc(F)cc4)[nH]n3)CC2)c1	?	46%	?	?	-7%	-22%
COc1ccccc1Nc1ccnc(N2CCC(C(=O)NCCCc3ccccc3)CC2)n1	?	?	?	nt	-13%	nt
COc1ccccc1-c1ccc(C(=O)N2CCC(NC(=O)c3ccc(Cl)nc3)CC2)cc1	?	?	?	nt	-3%[12.5 µM]	nt
CCOc1ccccc1C(=O)NC1CCCN(c2cc(-c3ccc(F)cc3)[nH]n2)C1 (stereo not given)	40µM*	-2%	32µM*	i	-24%	-19%
CC1CCN(c2ccc(-c3cccc(NC(=O)NC(C)C)c3)nn2)CC1	?	?	-17%	0.25µM*	2%	2.2µM*
SMILES	HEK293 tox	SNCA expr inh	NIH3T3 tox	FLuc inh	SNCA viab count	hNpr1 antagonist
Cc1ccc(Nc2ccnc(N3CCC(NC(=O)NC4CCCC4)CC3)n2)cc1	-27%	13%	-10%	nt	3%[12.5 µM]	nt
CC(C)(C)C(=O)N1CCN(Cc2ccccc2-c2cccnc2)CC1	100µM*	0%[87.6 µM]	-29%[138 µM]	nt	-5%[12.5 µM]	nt
O=C(C1CCCCC1)N1CCC2(CC1)CC(Cc1nc(-c3cnccn3)no1)CCO2 (stereo not given)	-23%	6%	-29%	nt	10%	nt
C=C1C(=O)O[C@@H]2/C=C(\C)C(=O)/C=C/[C@](C)(O)C[C@@H](OC(=O)C(C)C)[C@@H]12	nt	nt	nt	nt	9.3µM*	nt
CCCC(O)CN1CCC(=O)N(C)Cc2cc(F)ccc21 (stereo not given)	?	nt	-11%	nt	nt	nt
CCNC(=O)N1CC(C(=O)NCc2ccccc2)CC(c2ccc(F)c(C)c2)C1 (stereo not given)	?	0%	?	i	-10%	?
CCc1csc(CNc2cc(C3CC(O)C3)nc(N)n2)n1 (stereo not given)	?	32%	?	i	-3%	-23%
CC(=O)NC[C@H]1O[C@H](Cc2cc(-c3ccc(F)cc3)on2)CC[C@@H]1O	-17%[172 µM]	92%[87.6 µM]	-7%[138 µM]	?	10%[87.6 µM]	?
C1=C(c2nc(-c3cccc4[nH]ncc34)cc3c2ccn3Cc2cccnc2)CCOC1	89µM*	-2%[87.6 µM]	?	i	?	-20%[70.6 µM]
CCOC(=O)[C@H]1C[C@]2(CCCCN(CCOC(C)=O)C2=O)N(C(=O)c2ccno2)[C@H]1c1ccccc1	-22%	nt	?	nt	nt	nt
O=[S+]([O-])(NC1CCCN(c2ccc3nnc(-c4ccccc4)n3n2)C1)c1ccccc1 (stereo not given)	22µM*	nt	?	nt	nt	nt
OC[C@@H]1CN(Cc2cccc(F)c2)C[C@H]1c1nc(-c2ccncc2)no1	45µM*	11%	-17%	i	-3%	-23%
COc1ccccc1CNC[C@H]1O[C@H](Cc2cc(-c3ccccc3)on2)CC[C@@H]1O	?	28%[87.6 µM]	89µM*	i	-16%[87.6 µM]	-13%[70.6 µM]
Cc1noc(-c2ccc(OC3CN(C(=O)Nc4ccccc4)C3)cc2)n1	?	37%	-47%	?	-3%	13µM*

Screening data from PubChem.
